This is a sample that favours compounds with a hit; in the whole collection about 1.7% have one here.
PTHR1 agonist = PTHR1 (human) receptor agonism | Q03431 | AID 743266 | HEK293 GP2 PTHR1 cells, GloSensor cAMP luminescence, 1 h | Potency, µM (top dose mostly 115 µM), without a hit: at the top dose activation, usual class: activators | 0.075% of 410,000 active; further: potency means the concentration at half of the fitted maximal effect; nearly all actives have a fitted effect of over 55% in size
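HEK-293-derived GP2 cells expressing PTHR1 and a GloSensor cAMP reporter, 3,000/well, plated overnight, given luciferin plus IBMX (each 0.5 mM as added) for 1 h at 37 °C, then compound for 1 h at 37 °C. Luminescence was read after 15 min at room temperature.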
mIDH1 inhibitor = human IDH1 R132H inhibition; O75874; IDH1-R132H enzyme, NADPH consumption, diaphorase/resazurin fluorescence; Potency, µM (top dose mostly 76.6 µM), inactives show at the top dose activity change, negative = inhibition, actives largely listed as inhibitors; 0.093% of 390,000 active; further: potency means the concentration at half of the fitted maximal effect; on the % scale 0 is the no-effect control and ±100 the full control effect; nearly all actives have a fitted effect of over 65% in size
Target sequence (O75874 whole entry R132H, stated change not applied): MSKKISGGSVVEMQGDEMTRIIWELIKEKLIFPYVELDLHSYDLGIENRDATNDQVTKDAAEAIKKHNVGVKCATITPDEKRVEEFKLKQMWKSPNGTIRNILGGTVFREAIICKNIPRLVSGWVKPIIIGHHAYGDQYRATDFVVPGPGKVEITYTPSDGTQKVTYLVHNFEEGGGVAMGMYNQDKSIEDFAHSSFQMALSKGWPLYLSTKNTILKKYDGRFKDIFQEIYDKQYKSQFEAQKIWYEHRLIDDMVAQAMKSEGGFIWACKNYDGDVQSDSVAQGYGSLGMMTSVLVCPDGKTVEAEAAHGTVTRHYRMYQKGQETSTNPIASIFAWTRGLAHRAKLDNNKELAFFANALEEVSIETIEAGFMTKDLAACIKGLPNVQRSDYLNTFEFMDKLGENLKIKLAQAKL
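IDH1-R132H (0.5 ug/mL) preincubated 30 min with compound, then NADPH (0.016 mM) and alpha-KG (2 mM) added; 80 min at RT, pH 7.5. Remaining NADPH coupled via diaphorase/resazurin to fluorescence (540/590 nm); concentration-response curves normalized to no-enzyme control.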
GLP1R cytotox = cytotoxic in the GLP-1 receptor inverse agonist counter-screen | HEK293 cAMP-luciferase reporter cells, luminescence, 24 h | AID 624418 | 0.13% of 410,000 active | Potency, µM (series often up to 38.3 µM), for inactives: at the highest dose activity change, negative = inhibition, usual class: inhibitors;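 further: loss of luciferase light is scored as toxicity; potency means the concentration at half of the fitted maximal effect; on the % scale 0 is the no-effect control and ±100 the full control effect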
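A 23 nL compound transfer followed 12 hours of cell culture at 37 deg C; exposure then lasted 24 hr. Luciferase assay detection reagent was dispensed and plates read for luminescence after a 12 min room-temperature wait.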
LDHA block = LDHA (human) enzyme inhibition; purified LDHA, NADH/diaphorase-resazurin fluorescence; hits give low values; AID 1347041; 0.15% of 480,000 active; P00338; activity change, % (values are at about 110 or 230 µM); in the data active means activity change below about -30%; inconclusive means mostly about -25% to -30%;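 further: plate controls were DMSO wells for no effect and wells without enzyme for full effect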
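Human LDH5 (2 nM) was incubated with 0.06 mM NADH and 0.2 mM pyruvate for 5 min at room temperature in Tris pH 7.4. Remaining NADH was coupled through diaphorase/resazurin, and resorufin fluorescence was read at 0 and 20 min.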
GLP-1R inv ag = GLP-1 receptor (human) inverse agonism; HEK293 GLP-1R CRE-luciferase, luminescence, 24 h; GLP-1R form is constitutively active; Potency, µM (top dose mostly 38.3 µM), without a hit: top-dose activity change, negative = inhibition, most hits filed as inhibitors; P43220; AID 624417; 1.6% of 410,000 active; further: potency means the concentration at half of the fitted maximal effect; on the % scale 0 is the no-effect control and ±100 the full control effect; nearly all actives have a fitted effect of over 55% in size
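Stable HEK293 clone (constitutively active GLP-1R + cAMP-response luciferase); 200 cells/uL plated, 12 h pre-culture, compound 24 hr, 37 deg C/5% CO2; detection reagent 12 min RT; luminescence.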
GLP-1R agonist = activates the human GLP-1 receptor; P43220; HEK293 GLP-1R CRE-luciferase, luminescence, 4-6 h; cells express a hypersensitive GLP-1R form; Potency, µM (top dose mostly 45.6 µM), inactives show top-dose activation, most hits filed as activators; 0.007% of 380,000 active; AID 624172; further: potency means the concentration at half of the fitted maximal effect; % of control where 0% means no effect
* marks the source's active call; other numbers are inactive results; i = inactive; u = inconclusive; x = not tested or not shown; ! = not active in a repeat; [ ] = dose if it differs, or a comment. Unless noted, the call rests on the fitted dose curve; in most records, active means well fitted curve in the direction sought with a large enough effect; inconclusive means small, poorly fitted or top-dose-only effect, or another doubt; inactive means no such curve, though single readings can be large; an effect the other way counts as inactive or inconclusive.

SMILES	PTHR1 agonist	mIDH1 inhibitor	GLP1R cytotox	LDHA block	GLP-1R inv ag	GLP-1R agonist
CNCC#CCOc1c(C)cc(C)cc1C	x	x	x	6.9	x	x
CCc1ccc(NC(=O)c2cnn3ccccc23)cc1	-27.0%	8.0%	18.0%	-14.9	5.01µM*	-5.0%
CC(C)COc1ccc(C(=O)Nc2ccc(N3CCN(S(C)(=O)=O)CC3)cc2)cc1	x	x	x	-34.9*	x	x
CC(C)CNC(=O)c1ccc(Cn2cnc3ccccc3c2=O)cc1	x	x	x	3.0	x	x
O=C(Nc1ccccc1)c1c2c(nc3ccccc13)CCC2	x	x	x	8.6	x	x
COc1ccc(S(=O)(=O)N(C(=O)c2ccncc2)c2ccc3oc4c(c3c2)CCCC4)cc1	-0.7%	5.8%	u	-2.5	10µM*	-14.1%
COCCNC(=S)N/N=C(\C)c1cccc(OC)c1	i	-3.7%	u	-12.2	3.98µM*	6.3%
CC[C@@H](C)[C@H](CN[C@H](CNC)C(C)C)NC[C@@H](C)c1ccc(CC(C)C)cc1	14.0%	-2.0%	11.2µM*	-3.2	u	-0.5%
CCCc1nc2nc(-c3ccc(OC)cc3)cc(=O)n2[nH]1	x	x	x	5.9	x	x
O=C(CNC(=O)Cc1ccccc1)NCC(=O)OCC(=O)c1cccc2ccccc12	i	0.6%	-17.5%	-41.1*!	1.8%	-5.2%
c1ccc2c(c1)-c1cccc3cncc-2c13	-19.1%	18.5%	12.4%	-0.4	3.4%	15.1%
O=C(N/N=C/c1ccc(O)cc1)c1ccc(COc2cc(Cl)ccc2Cl)o1	-12.4%	1.5%	-27.6%	-2.1	1.41µM*	-3.8%
O=C(Cc1ccc(F)cc1)Nc1nc(-c2ccc(F)c(F)c2)cs1	-92.8%	-0.9%	-8.3%	-6.4	u	-5.2%
COc1ccc(Nc2ncnc3c2c(C)c(C)n3CCCN(C)C)cc1	i	2.5%	-9.7%	0.0	11.2µM*	6.9%
O=C(NCc1nc(-c2ccc(C(F)(F)F)cc2)no1)c1cccs1	-48.0%	2.3%	-20.2%	-2.6	10µM*	-0.8%
O=C(CSc1cccc[n+]1[O-])c1ccccc1Br	3.6%	-0.5%	0.794µM*	-3.9	u	3.4%
O=C(Oc1cccc(/C=N/Nc2nc(Nc3ccccc3)nc(N3CCOCC3)n2)c1)c1ccco1	i	3.7%	27.6%	-12.9	1.78µM*	-3.7%
O=C(COC(=O)c1ccc(=O)n(Cc2ccccc2)n1)NCC(F)(F)F	x	x	x	-3.1	x	x
COc1cc(/C=N/O)c(Br)cc1OCc1ccccc1	x	x	x	3.0	x	x
CCc1ccc(N2C(=O)C(Cl)=C(N3CCCCCC3)C2=O)cc1	-11.0%	8.9%	4.7%	0.4	10µM*	10.8%
O=C(CSc1nc2ccccc2o1)Nc1nc2c(s1)CCCC2	-37.7%	1.5%	-16.4%	-1.6	2.51µM*	-7.6%
S=C1NC2(CCCCC2)NN1c1ccccc1	i	-9.8%	-24.4%	0.9	u	7.4%
CCCCC[C@H](C)N1C[C@@H](COCc2ccccc2)Oc2cc(N3CC[C@@H](O)C3)ccc2S1(=O)=O	i	x	u	7.2	10µM*	-2.7%
CCCCN1c2ccccc2S(=O)c2ccccc21	x	x	x	5.5	x	x
O=C(COc1ccc2c(=O)c(-c3ccc(Cl)cc3)coc2c1)Nc1ccc2c(c1)OCO2	x	x	x	-9.4	x	x
SMILES	PTHR1 agonist	mIDH1 inhibitor	GLP1R cytotox	LDHA block	GLP-1R inv ag	GLP-1R agonist
Oc1c(CN2CCN(c3ccccn3)CC2)cc(Cl)c2cccnc12	i	9.9%	u	15.7	0.501µM*	7.5%
CCOc1ccc(CNC(c2ccccc2)c2ccccc2)cc1	-31.1%	4.4%	3.3%	-0.9	7.08µM*	10.1%
Cc1cc(Br)ccc1NC(=O)CN(C)C(=O)C1CCN(c2ncnc3sc(C)c(C)c23)CC1	-5.3%	-2.2%	-30.9%	-1.2	3.16µM*	-17.0%
COc1cc(OC)c(OC)cc1CN(C)C(c1ccccc1)c1nnnn1-c1ccccc1C (stereo unspecified)	-14.8%	5.6%	-5.9%	9.1	11.2µM*	9.2%
CC(C)NC(=O)N1CC(c2ccccc2)C(c2ccc(Cl)cc2)=N1 (stereo unspecified)	-20.5%	0.1%	11.6%	-0.2	3.98µM*	15.5%
NC(=O)c1ccc(C(=O)NCC(O)c2ccc(F)c(F)c2)nc1 (stereo unspecified)	x	x	x	-7.8	x	x
O=C(NC1CC1)C1CCN(Cc2nc(-c3ccccc3)no2)CC1	x	x	x	5.6	x	x
COCc1nn2c(c1-c1ccccc1)NC(=O)CC2C(=O)Nc1ccccc1OC (stereo unspecified)	x	x	x	-7.1	x	x
CC[C@H](C)[C@@H]1NC(=O)[C@@H](CC(C)C)NC(=O)[C@H](C(C)C)NC(=O)[C@H]2CSSC[C@H](NC1=O)C(=O)N2	-21.0%	x	u	-4.2	3.98µM*	-13.4%
CCN(CC(=O)Nc1ccc(NC(C)=O)cc1)CC(=O)Nc1ccc(Cl)c(Cl)c1	-6.7%	11.0%	12.5%	-45.2*	-8.7%	5.0%
CCN(CC(=O)NCc1ccc(Cl)cc1)C(=O)COc1ccc(Cl)cc1Br	i	5.5%	-3.1%	-1.1	11.2µM*	-1.9%
Cc1cc2nc(C3CCN(CC4COc5ccccc5O4)CC3)[nH]c2cc1C (stereo unspecified)	i	-3.2%	-22.7%	-6.1	10µM*	-5.4%
Cn1c(=N)n(CC(=O)c2ccc(Cl)c(Cl)c2)c2ccccc21	-90.6%	16.3%	12.6%	-12.3	7.08µM*	-8.4%
Cc1ccc(S(=O)(=O)NC(CC(C)C)C(=O)NCC(c2ccco2)N2CCCCC2)cc1 (stereo unspecified)	-57.8%	7.3%	-0.8%	0.1	4.47µM*	-3.3%
Oc1ccc2ccccc2c1C=NCC12CC3CCC(CC(C3)C1)C2	x	x	x	23.6	x	x
c1ccc(Cn2cc(CN3CCCCO3)c(-c3ccc4c(c3)OCO4)n2)cc1	-32.8%	3.5%	-9.1%	-0.1	11.2µM*	2.9%
COc1ccc(CCC(=O)Nc2ccc3c(c2)NC(=O)C(C)O3)cc1OC (stereo unspecified)	x	x	x	9.5	x	x
Cc1cccc(C)c1NC(=O)NC(=O)c1ccc(Cl)cc1	x	x	x	-0.7	x	x

Screening results as filed in PubChem.
